From PubChem BioAssay come the findings set out here.

Calls of active or inactive are those of the source.

Assay [1] deals with Plasmodium falciparum Sir2 (PF13_0152, Sir2A). As to the kind of experiment: Plasmodium falciparum Sir2A binding compounds – biochemical, small-molecule microarray, 635 nm fluorescence, primary screen (AID 1098).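 Further: score merges spot fluorescence intensity with its signal-to-noise ratio.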 The conditions noted are these: fluorescence 635 nm, higher = more signal.
Assay [2] is described as follows: probe aDKK1 binding to arrayed compounds – biochemical, biotinylated probe, 635/667 nm fluorescence, primary screen (AID 1099).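 Further: score merges 667nm spot fluorescence with signal to noise across triplicate slides.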 The conditions noted are these: small-molecule microarray, higher = more signal.
The nature of assay [3]: probe aCHRDL2 binding to arrayed compounds – biochemical, biotinylated probe, 635/667 nm fluorescence, primary screen (AID 1100). Particulars: small-molecule microarray, higher = more signal.
A short description of assay [4]: change in splice reporter luminescence, either direction, cell-based, HEK293, spliceosome inhibition project, primary screen (AID 1101).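 Further: HEK293 cells carrying a splicing-competent luciferase reporter gene; test concentration not given here.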 Particulars: HEK293 splicing luciferase reporter, 24 h, higher = more signal, called active from +8 up or from −8 down. A general note: A reporter such as luciferase makes a cellular process visible.
The target in assay [5] is Fibroblast growth factor 10 (Homo sapiens) (UniProt O15520). As to the kind of experiment: compounds binding fibroblast growth factor 10 – biochemical, small-molecule microarray, 635 nm fluorescence, primary screen (AID 1102). The conditions noted are these: FGF10 binding, fluorescence 635 nm, higher = more signal.
For assay [6], the system named is glycogen synthase kinase-3 (GSK3A per assay name; protocol says GSK3B). As to the kind of experiment: compounds binding glycogen synthase kinase-3 – biochemical, small-molecule microarray, 635 nm fluorescence, GSK3A, primary screen (AID 1103). Further: the record names both GSK3A and GSK3B. The conditions noted are these: fluorescence 635 nm, higher = more signal.
Assay [7] deals with Epidermal growth factor receptor (Homo sapiens) (UniProt P00533). The experiment in a line: compounds binding epidermal growth factor receptor – biochemical, small-molecule microarray, 635 nm fluorescence, primary screen (AID 1104).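 Further: score merges 667 nm emission intensity with spot signal to noise over triplicate slides.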 The conditions noted are these: EGFR binding, higher = more signal.
Assay [8] deals with Follistatin-related protein 3 (Homo sapiens) (UniProt O95633). As to the kind of experiment: compounds binding follistatin-related protein 3 – biochemical, small-molecule microarray, 635 nm fluorescence, primary screen (AID 1105).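 Further: score merges emission near 667 nm and signal to noise per printed spot across three slides.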 Particulars: FSTL3 binding, higher = more signal.
For assay [9], the target named is Dickkopf-related protein 1 (Homo sapiens) (UniProt O94907). As to the kind of experiment: small molecules binding DKK1 protein – biochemical, small-molecule microarray, 635 nm fluorescence scan, primary screen (AID 1106).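 Further: score merges emission near 667 nm with signal to noise over three replicate slides.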 The conditions noted are these: higher = more signal.
For assay [10], the system named is Inhibin beta A chain (activin A). As to the kind of experiment: small molecules binding activin A – biochemical, small-molecule microarray, 635 nm fluorescence scan, primary screen (AID 1107).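 Further: mouse activin A protein probed at 4.33 µg/mL on printed slides; score merges bound-protein fluorescence near 667 nm with spot signal-to-noise.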 Particulars: INHBA, higher = more signal.
For assay [11], the system named is Human papillomavirus type 1a protein E7 (residues 44-93). As to the kind of experiment: small molecules binding HPV E7 44-93 – biochemical, small-molecule microarray, residues 44-93, 635 nm fluorescence, primary screen (AID 1108).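 Further: E7 fragment applied at 1 µg/mL in TBST for 1 h at 4 C; score combines spot fluorescence with its signal to noise ratio.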 The conditions noted are these: fluorescence 635 nm, higher = more signal.
Assay [12] can be described thus: hepatitis C replication reporter changes, two-sided – Huh7 cells, luciferase reporter, HCV replication inhibitor project, primary screen (AID 1109).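 Further: huh7 hepatoma cells harbouring a luciferase neomycin HCV replicon reporter; luciferase luminescence as measure of HCV replicon replication; test concentration not given here.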 Particulars: Huh7 HCV replicon luciferase reporter, 48 h; higher = more signal.
Assay [13] addresses Left-right determination factor 2 (Homo sapiens) (UniProt O00292). As to the kind of experiment: small molecules binding LEFTY2 protein – biochemical, small-molecule microarray, 635 nm fluorescence scan, primary screen (AID 1110). The conditions noted are these: higher = more signal.
Assay [14] concerns the target Calmodulin-1 (Homo sapiens) (UniProt P0DP23). As to the kind of experiment: small molecules binding calmodulin-1 with EGTA – biochemical, small-molecule microarray, Cy5-labelled CALM1, profiling panel (AID 1111).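 Further: labelled calmodulin applied in Tris saline Tween buffer holding calcium plus EGTA and DTT.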 Particulars: Cy5-CALM1 binding fluorescence, higher = more signal.
Assay [15] has the same target. The experiment in a line: small molecules binding Ca-loaded calmodulin-1 – biochemical, small-molecule microarray, Cy5-labelled CALM1, plus calcium, artefact control for SMM control-protein annotation, profiling panel (AID 1112).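 Further: score merges spot fluorescence with signal to noise from triplicate slides.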 Particulars: Cy5-CALM1 binding fluorescence, higher = more signal.
Assay [16] is described as follows: probe aWnt5a binding to arrayed compounds – biochemical, biotinylated probe, 635/667 nm fluorescence, primary screen (AID 1113).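 Further: score merges 667 nm fluorescence intensity with signal-to-noise per printed feature.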 The conditions noted are these: small-molecule microarray, higher = more signal.
Assay [17] is described as follows: probe aShh binding to arrayed compounds – biochemical, biotinylated probe, 635/667 nm fluorescence, primary screen (AID 1114).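 Further: probe is biotin-labelled aShh protein from a stem cell growth factor screen; measures binding of labelled protein to compounds printed on the slide; score merges feature fluorescence at 667 nm with signal-to-noise.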 Particulars: small-molecule microarray, higher = more signal.
The nature of assay [18]: probe aNog binding to arrayed compounds – biochemical, biotinylated probe, 635/667 nm fluorescence, primary screen (AID 1115).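 Further: probe is biotinylated aNog protein used at 0.15 µg/mL for 1 h at 4 C; z-score combines 667 nm fluorescence of each spot with its signal to noise.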 Particulars: small-molecule microarray, higher = more signal.
For assay [19], the target named is Torsin-1A-interacting protein 1 (Homo sapiens) (UniProt Q5JTV8). The experiment in a line: compound microarray binding of lysate hLAP1 – cell lysate, small-molecule microarray, COS7 lysate, 635/667 nm fluorescence, primary screen (AID 1116). The conditions noted are these: 635 nm fluorescence, higher = more signal.
In assay [20] the target is Alpha-bungarotoxin (Bungarus multicinctus) (UniProt P60615). As to the kind of experiment: compounds binding labelled alpha-BTX control protein – biochemical, small-molecule microarray, Alexa647 label, 635/667 nm fluorescence, artefact control for SMM control protein annotation, profiling panel (AID 1117). The conditions noted are these: alpha-BTX-A647 binding fluorescence, higher = more signal.
Alpha-bungarotoxin (Bungarus multicinctus), sequence (P60615 whole entry, looked up): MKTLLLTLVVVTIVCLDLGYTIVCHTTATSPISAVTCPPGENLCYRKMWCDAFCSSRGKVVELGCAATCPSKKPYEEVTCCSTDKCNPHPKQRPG

Left-right determination factor 2 (Homo sapiens), sequence (O00292 whole entry, looked up): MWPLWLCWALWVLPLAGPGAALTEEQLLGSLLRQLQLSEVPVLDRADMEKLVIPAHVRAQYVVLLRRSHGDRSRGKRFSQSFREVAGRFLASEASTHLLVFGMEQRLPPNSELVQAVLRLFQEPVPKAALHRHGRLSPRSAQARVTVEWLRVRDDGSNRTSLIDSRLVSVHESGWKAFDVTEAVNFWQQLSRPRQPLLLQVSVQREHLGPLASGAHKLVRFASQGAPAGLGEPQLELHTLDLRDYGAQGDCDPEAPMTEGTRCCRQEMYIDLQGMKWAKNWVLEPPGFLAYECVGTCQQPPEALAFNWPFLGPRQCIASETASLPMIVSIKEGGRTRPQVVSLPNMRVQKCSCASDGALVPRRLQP
Epidermal growth factor receptor (Homo sapiens), sequence (P00533 whole entry, looked up): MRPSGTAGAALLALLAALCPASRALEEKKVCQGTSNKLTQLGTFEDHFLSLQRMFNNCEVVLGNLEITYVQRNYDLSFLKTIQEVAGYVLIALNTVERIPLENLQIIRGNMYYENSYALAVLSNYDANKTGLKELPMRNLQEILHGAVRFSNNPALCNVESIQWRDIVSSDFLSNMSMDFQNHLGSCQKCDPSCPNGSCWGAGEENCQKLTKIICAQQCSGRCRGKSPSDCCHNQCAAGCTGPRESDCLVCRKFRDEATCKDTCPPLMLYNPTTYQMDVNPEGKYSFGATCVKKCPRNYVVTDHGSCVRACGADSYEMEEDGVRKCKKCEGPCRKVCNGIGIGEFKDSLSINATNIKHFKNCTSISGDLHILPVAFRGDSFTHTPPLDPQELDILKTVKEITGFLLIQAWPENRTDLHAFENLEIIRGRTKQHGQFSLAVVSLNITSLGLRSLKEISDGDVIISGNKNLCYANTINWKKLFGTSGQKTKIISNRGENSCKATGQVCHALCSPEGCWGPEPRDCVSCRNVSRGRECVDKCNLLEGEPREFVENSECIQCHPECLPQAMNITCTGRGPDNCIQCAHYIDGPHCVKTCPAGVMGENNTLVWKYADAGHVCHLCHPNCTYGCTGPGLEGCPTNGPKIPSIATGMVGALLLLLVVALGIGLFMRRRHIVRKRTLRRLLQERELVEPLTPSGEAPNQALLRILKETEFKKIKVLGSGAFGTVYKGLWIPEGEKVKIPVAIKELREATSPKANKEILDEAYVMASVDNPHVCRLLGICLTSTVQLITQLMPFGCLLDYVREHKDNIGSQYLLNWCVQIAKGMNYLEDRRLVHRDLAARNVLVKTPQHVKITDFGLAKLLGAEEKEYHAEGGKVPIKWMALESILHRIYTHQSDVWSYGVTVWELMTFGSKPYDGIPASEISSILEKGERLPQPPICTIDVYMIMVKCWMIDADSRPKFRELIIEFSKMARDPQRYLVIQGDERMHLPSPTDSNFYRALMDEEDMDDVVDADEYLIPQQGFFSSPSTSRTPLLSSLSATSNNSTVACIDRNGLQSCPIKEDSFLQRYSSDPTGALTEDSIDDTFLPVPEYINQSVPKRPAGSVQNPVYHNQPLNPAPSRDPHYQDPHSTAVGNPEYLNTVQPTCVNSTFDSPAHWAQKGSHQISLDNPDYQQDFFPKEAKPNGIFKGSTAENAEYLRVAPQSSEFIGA
Torsin-1A-interacting protein 1 (Homo sapiens), sequence (Q5JTV8 whole entry, looked up): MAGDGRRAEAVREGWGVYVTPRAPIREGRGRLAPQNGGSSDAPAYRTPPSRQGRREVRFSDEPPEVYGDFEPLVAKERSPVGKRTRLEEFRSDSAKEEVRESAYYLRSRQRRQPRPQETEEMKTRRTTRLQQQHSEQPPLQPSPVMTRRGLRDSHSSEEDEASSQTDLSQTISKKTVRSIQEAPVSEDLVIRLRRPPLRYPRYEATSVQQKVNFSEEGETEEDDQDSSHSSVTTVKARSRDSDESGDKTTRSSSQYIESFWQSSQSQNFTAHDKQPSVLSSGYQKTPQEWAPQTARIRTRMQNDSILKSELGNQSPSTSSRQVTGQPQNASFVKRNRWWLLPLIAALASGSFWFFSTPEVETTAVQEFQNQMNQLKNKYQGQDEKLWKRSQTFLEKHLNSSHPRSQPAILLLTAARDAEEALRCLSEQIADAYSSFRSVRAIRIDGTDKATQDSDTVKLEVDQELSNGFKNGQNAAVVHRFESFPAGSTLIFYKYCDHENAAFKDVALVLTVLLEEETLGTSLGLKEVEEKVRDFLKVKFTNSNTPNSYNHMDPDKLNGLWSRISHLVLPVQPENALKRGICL
Fibroblast growth factor 10 (Homo sapiens), sequence (O15520 whole entry, looked up): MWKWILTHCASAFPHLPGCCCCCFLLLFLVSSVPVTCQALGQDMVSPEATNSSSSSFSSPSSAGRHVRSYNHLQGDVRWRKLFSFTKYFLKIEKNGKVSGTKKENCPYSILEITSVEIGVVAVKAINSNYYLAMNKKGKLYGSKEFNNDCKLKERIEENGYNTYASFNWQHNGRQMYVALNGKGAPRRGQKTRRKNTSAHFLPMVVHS
Follistatin-related protein 3 (Homo sapiens), sequence (O95633 whole entry, looked up): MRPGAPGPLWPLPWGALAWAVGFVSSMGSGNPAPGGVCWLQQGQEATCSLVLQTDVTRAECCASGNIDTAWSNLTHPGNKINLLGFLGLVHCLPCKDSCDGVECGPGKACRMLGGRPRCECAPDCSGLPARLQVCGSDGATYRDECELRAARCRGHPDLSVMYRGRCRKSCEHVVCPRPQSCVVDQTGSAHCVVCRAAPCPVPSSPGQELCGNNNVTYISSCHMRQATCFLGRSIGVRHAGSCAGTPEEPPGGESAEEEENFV
Dickkopf-related protein 1 (Homo sapiens), sequence (O94907 whole entry, looked up): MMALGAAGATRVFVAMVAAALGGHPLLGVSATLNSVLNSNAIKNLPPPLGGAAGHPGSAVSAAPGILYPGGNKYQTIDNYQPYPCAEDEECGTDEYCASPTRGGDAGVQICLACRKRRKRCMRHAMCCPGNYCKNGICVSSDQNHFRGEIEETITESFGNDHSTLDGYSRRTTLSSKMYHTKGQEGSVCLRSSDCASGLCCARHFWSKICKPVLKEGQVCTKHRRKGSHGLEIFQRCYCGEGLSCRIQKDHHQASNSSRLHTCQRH

Consider `O=C1[C@H]2[C@H]3[C@H](O)[C@H](O)CC(=NOC[C@@H](O)COCc4ccco4)[C@H]3CC[C@H]2C(=O)N1Cc1ccc2c(c1)OCO2`, for which the composite z-score in assay [1] was 0.285; in assay [2], 0.534; in assay [3], -1.5; in assay [5], 0.11; in [6], 1.28; in assay [7] it was 0.986. Moreover, the composite z-score is 0.83 in assay [8]; 1.39 in assay [9]; 0.0751 in assay [10]; -0.532 in assay [11]; 1.37 in [13]; -1.37 in assay [14]. The composite z-score in assay [15] was -2.03; in assay [16], -0.119; in [17], -0.349; in assay [18] it was -0.278; in [19], 0.13; in assay [20], -0.147. Also, the results for the z-score in assay [4] and in assay [12] were 0.204 (inactive) and -0.385, respectively.

Turning to `CC(C)CON=C1C[C@@H](O)[C@@H](O)[C@@H]2[C@@H]3C(=O)N(Cc4ccccc4)C(=O)[C@@H]3CC[C@@H]12`, the composite z-score in assay [1] is -0.511; in assay [2] it was -0.278; in [3], -0.737; in assay [5], 0.5; in assay [6], 0.649; in [7], 0.571. For the same compound, the composite z-score in [8] was 0.617; in assay [9], 0.836; in assay [10] it was -0.269; in assay [11] it was 0.673; in assay [13], 0.409; in assay [14] it was -0.312. For the same compound, the composite z-score in assay [15] was -0.475; in [16], -0.0792; in assay [17], -0.365; in assay [18] it was -0.321; in [19], 0.0394; in assay [20] it was -0.102. The results for the z-score in assay [4] and in assay [12] were -0.28 (inactive) and -0.19, respectively.

As to `CC(CCN1CCc2nc(-c3ccccc3)c(-c3ccccc3)cc2C1)=NO[C@H](C)c1cn([C@@H]2COC[C@H]2O)nn1`, the composite z-score in [1] was 1.1; in assay [2], -0.182; in [3], -0.432; in assay [5], 0.215; in assay [6], 0.403; in [7] it was 0.0515. Besides, the composite z-score is 0.343 in assay [8]; 0.0546 in assay [9]; 0.763 in [10]; 1.35 in assay [11]; 0.0738 in [13]; -0.307 in [14]. In addition, the composite z-score in assay [15] was -0.46; in assay [16], -0.0685; in assay [17], -0.0553; in assay [18] it was -0.025; in assay [19], 0.438; in [20], 0.872. In addition, the z-score in [4] was 0.611 (inactive); in [12], -0.883.

`CN(C)c1ccc(C(O)C2C=CC3C(=O)N(c4ccccc4)C(=O)C3N2Nc2ccccc2F)cc1` (stereo not given): the composite z-score in assay [1] is 1.58; in assay [2], 0.407; in assay [3] it was 0.792; in assay [5], -0.235; in assay [6], 1.23; in assay [7] it was -0.675. The composite z-score was 0.206 in assay [8]; -0.606 in assay [9]; 0.941 in assay [10]; 1.31 in [11]; -0.633 in [13]; 0.104 in assay [14]. The composite z-score in [15] is -0.472; in assay [16], -0.0685; in [17], 0.275; in assay [18] it was 0.471; in [19], 0.838; in assay [20], 0.738. Besides, the z-score in assay [4] is -0.947 (inactive); in assay [12] it was -0.369.

For the compound `CCOC(=O)NN=C1C[C@@H](O)[C@@H](O)[C@@H]2[C@@H]3C(=O)N(CC)C(=O)[C@@H]3CC[C@@H]12`, the composite z-score in [1] was 0.163; in assay [2] it was -0.407; in assay [3] it was -0.263; in assay [5], 0.664; in assay [6], 0.434; in assay [7], 0.684. For the same compound, the composite z-score in assay [8] is 0.518; in assay [9] it was 0.14; in assay [10], -0.232; in [11], 0.788; in assay [13], 0.651; in assay [14], -0.21. The composite z-score in [15] is -0.264; in [16] it was -0.118; in assay [17] it was -0.0977; in assay [18], -0.213; in assay [19], 0.197; in assay [20], 0.595. Moreover, the values for the z-score in assay [4] and in assay [12] were 0.379 (inactive) and -0.161, respectively.
